Test results as given in PubChem BioAssay AID1159580 (chemical genetic matrix, 2015).
Several values for one entry are separate records, joined by “and”; a condition that tells them apart may be missing. Equal values may be shown once. Out of some 5,500 compounds screened, about 2,000 (36%) were called active. Roughly 18% stayed inconclusive and do not appear here. Rule as the data show it: active = normalized growth mostly below about 0.91 (no sharp cut-off); inconclusive = no clear call, values can overlap the other calls; inactive = mostly above about 0.92. The list shows a part of the results.

Experiment: chemical genetic growth profiling, strain panel (AID 1159580);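 also: tested at 20 µM; growth read once vehicle control cultures reached saturation at 30 °C; 1 = growth at the plate median or of vehicle wells; lower values mean less growth of the strain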
Details: S. cerevisiae deletion strains, growth OD

Measured: normalized growth

CC(=O)Oc1ccc2c(c1)CCC1C2CC[C@@]2(C)C1CC[C@@H]2OC(C)=O (some centres undefined)
active: locus YDR137W, strain rgp1, active compounds read low 0.841 | locus YDR392W, strain spt3, active compounds read low 0.674
inactive: locus YAL021C, strain ccr4, active compounds read low 1.01 | locus YAL026C, strain drs2, active compounds read low 0.984 | locus YAL030W, strain snc1, active compounds read low 0.984 | locus YBL061C, strain skt5, active compounds read low 0.977 | locus YBR009C, strain hhf1, active compounds read low 0.969 | locus YBR021W, strain FUR4, active compounds read low 0.955 | locus YBR023C, strain chs3, active compounds read low 0.957 | locus YBR171W, strain sec66, active compounds read low 0.921 | locus YBR229C, strain ROT2, active compounds read low 0.94 | locus YBR231C, strain swc5, active compounds read low 1.02 | locus YBR279W, strain paf1, active compounds read low 1.02 | locus YCL011C, strain gbp2, active compounds read low 0.991 | locus YCL016C, strain dcc1, active compounds read low 0.991 | locus YCL029C, strain bik1, active compounds read low 0.972 | locus YCL069W, strain vba3, active compounds read low 0.989 | locus YCR088W, strain abp1, active compounds read low 0.978 | locus YDL005C, strain med2, active compounds read low 1 | locus YDL035C, strain GPR1, active compounds read low 0.971 | locus YDL040C, strain nat1, active compounds read low 0.994 | locus YDL074C, strain BRE1, active compounds read low 0.872 | locus YDL101C, strain DUN1, active compounds read low 0.969 | locus YDL134C, strain PPH21, active compounds read low 0.985 | locus YDL185W, strain tfp1, active compounds read low 0.983 | locus YDL192W, strain arf1, active compounds read low 0.984 | locus YDR001C, strain nth1, active compounds read low 0.983 | locus YDR069C, strain doa4, active compounds read low 0.983 | locus YDR101C, strain arx1, active compounds read low 0.967 | locus YDR159W, strain sac3, active compounds read low 0.924 | locus YDR162C, strain NBP2, active compounds read low 0.969 | locus YDR195W, strain ref2 1.08 | locus YDR297W, strain sur2, active compounds read low 0.988 | locus YDR318W, strain mcm21, active compounds read low 0.971 | locus YDR334W, strain swr1, active compounds read low 0.994 | locus YDR335W, strain msn5, active compounds read low 1.03 | locus YDR388W, active compounds read low 0.979 | locus YDR502C, strain sam2, active compounds read low 0.969 | locus YEL003W, strain gim4, active compounds read low 0.973 | locus YEL037C, strain rad23, active compounds read low 0.992 | locus YEL061C, strain CIN8 (second series), active compounds read low 0.992 | locus YEL061C, strain CIN8, active compounds read low 0.964 | locus YER015W, strain faa2, active compounds read low 1 | locus YER016W, strain bim1, active compounds read low 1 | locus YER110C, active compounds read low 0.984 | locus YER111C, strain swi4, active compounds read low 0.986 | locus YER155C, strain BEM2 (second series), active compounds read low 0.951 | locus YER155C, strain BEM2, active compounds read low 0.973 | locus YER167W, strain BCK2, active compounds read low 0.971 | locus YFR010W, strain ubp6, active compounds read low 1 | locus YGL078C, strain dbp3, active compounds read low 0.98 | locus YGL086W, strain mad1, active compounds read low 0.958 | locus YGL167C, strain pmr1, active compounds read low 0.973 | locus YGL173C, strain kem1, active compounds read low 0.987 | locus YGL227W, strain vid30, active compounds read low 0.989 | locus YGL240W, strain doc1, active compounds read low 0.993 | locus YGL248W, strain PDE1, active compounds read low 0.94 | locus YGL253W, strain hxk2, active compounds read low 1.01 | locus YGR078C, strain PAC10, active compounds read low 0.943 | locus YGR135W, strain pre9, active compounds read low 0.986 | locus YGR229C, strain SMI1, active compounds read low 0.954 | locus YGR252W, strain gcn5, active compounds read low 0.947 | locus YHR013C, strain ard1, active compounds read low 1.02 | locus YHR027C, strain rpn1, active compounds read low 0.995 | locus YHR030C, strain SLT2, active compounds read low 0.988 and 0.952 | locus YHR079C, strain IRE1 (second series), active compounds read low 0.977 | locus YHR079C, strain IRE1, active compounds read low 0.937 | locus YHR094C, strain hxt1, active compounds read low 0.978 | locus YHR129C, strain ARP1, active compounds read low 0.982 | locus YHR142W, strain chs7, active compounds read low 0.953 | locus YHR200W, strain rpn10, active compounds read low 0.963 | locus YIL066C, strain RNR3, active compounds read low 0.948 | locus YIL073C, strain SPO22, active compounds read low 0.97 | locus YIL125W, strain kgd1, active compounds read low 0.966 | locus YIR030C, strain dcg1, active compounds read low 0.981 | locus YJL092W, strain hpr5, active compounds read low 0.975 | locus YJL095W, strain BCK1 (second series), active compounds read low 0.973 | locus YJL095W, strain BCK1, active compounds read low 0.926 and 0.951 | locus YJL115W, strain asf1, active compounds read low 0.997 | locus YJL129C, strain trk1, active compounds read low 0.886 | locus YJL134W, strain LCB3, active compounds read low 0.978 | locus YJL154C, strain vps35, active compounds read low 0.995 | locus YJL164C, strain tpk1, active compounds read low 0.958 | locus YJL166W, strain qcr8, active compounds read low 0.988 | locus YJL168C, strain set2, active compounds read low 0.963 | locus YJL187C, strain SWE1 (second series), active compounds read low 0.956 | locus YJL187C, strain SWE1, active compounds read low 0.979 | locus YJR043C, strain POL32, active compounds read low 0.976 | locus YJR066W, strain TOR1, active compounds read low 0.956
